# Test results as given in the supplement of paper PMC8728848.
# Many of the other results were omitted from the sample, so the strongest signals are more common in it than they were.
# B1: Surfactant Protein D (Human); Neck + Carbohydrate Recognition Domain (NCRD) (Homo sapiens) (protein)
# chain: MLLFLLSALVLLTQPLGYLEAEMKTYSHRTMPSACTLVMCSSVESGLPGRDRDGREGPRGEKGDPGLPGAAGQAGMPGQAGPVGPKGDNGSVGEPGPKGDTGPSGPPGPPGVPGPAGREGALGKQGNIGPQGKPGPKGEAGPKGEVGAPGMQGSAGARGLAGPKGERGVPGERGVPGNTGAAGSAGAMGPQGSPGARGPPGLKGDKGIPGDKGAKGESGLPDVASLRQQVEALQGQVQHLQAAFSQYKKVELFPNGQSVGEKIFKTAQFVKPFTEAQLLCTQAGGQLASPRSAAENAALQQLVVAKNEAAFLSMTDSKTEGKFTYPTGESLVYSNWAPGEPNDDGGSEDCVEIFTNGKWNDAACGEKRLVVCEF
# Key:
# Test in all cases: glycan array binding signal (z-score within array); higher = stronger binding
# Details in all cases: glycan notation: IUPAC condensed, linker removed; mutation: R343A
# [1] = target: Fuc(a1-2)Gal(b1-3)GalNAc(b1-3)Gal(a1-4)Gal(b1-4)Glc
# Method in brief: (§1)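 The binding signal is a Z-score computed within each array and averaged over linkers. Arrays of the same protein sequence at different concentrations or buffers were also averaged together. Data originate from 3228 arrays in the Consortium for Functional Glycomics database, kept only where the protein sequence was available.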
# [2] = target: Fuc(a1-2)Gal(b1-3)GlcNAc(b1-3)Gal(b1-4)Glc
# Method in brief: as §1
# [3] = target: Fuc(a1-2)Gal(b1-4)GlcNAc
# Method in brief: as §1
# [4] = target: Fuc(a1-4)GlcNAc
# Method in brief: as §1
# [5] = target: Gal(a1-3)GalNAc
# Method in brief: as §1
# [6] = target: Gal(b1-3)Gal
# Method in brief: as §1
# [7] = target: Gal(b1-3)GlcNAc(b1-3)Gal(b1-4)Glc
# Method in brief: as §1
# [8] = target: Gal(b1-4)GalNAc(a1-3)[Fuc(a1-2)]Gal(b1-4)GlcNAc
# Method in brief: as §1
# [9] = target: Gal(b1-4)Glc
# Method in brief: as §1
# [10] = target: Gal3S(b1-3)[Fuc(a1-4)]GlcNAc
# Method in brief: as §1
# [11] = target: GlcNAc(b1-3)Gal(b1-4)GlcNAc(b1-3)Gal(b1-4)GlcNAc
# Method in brief: as §1
# [12] = target: Kdn(a2-3)Gal(b1-4)GlcNAc
# Method in brief: as §1
# [13] = target: Man(a1-2)Man(a1-3)[Man(a1-2)Man(a1-6)]Man
# Method in brief: as §1
# [14] = target: Man(a1-2)Man(a1-3)[Man(a1-2)Man(a1-6)]Man(a1-6)[Man(a1-2)Man(a1-2)Man(a1-3)]Man
# Method in brief: as §1
# [15] = target: Man(a1-2)Man(a1-3)[Man(a1-2)Man(a1-6)]Man(a1-6)[Man(a1-2)Man(a1-2)Man(a1-3)]Man(b1-4)GlcNAc(b1-4)GlcNAc
# Method in brief: as §1
# [16] = target: Man(a1-2)Man(a1-3)[Man(a1-6)]Man(a1-6)[Man(a1-2)Man(a1-3)]Man(b1-4)GlcNAc(b1-4)GlcNAc
# Method in brief: as §1
# [17] = target: Man(a1-2)Man(a1-6)[Man(a1-3)]Man(a1-6)[Man(a1-2)Man(a1-2)Man(a1-3)]Man
# Method in brief: as §1
# [18] = target: Man(a1-3)[Man(a1-6)]Man(a1-6)[Man(a1-2)Man(a1-3)]Man(b1-4)GlcNAc(b1-4)GlcNAc
# Method in brief: as §1
# [19] = target: Neu5Ac(a2-3)Gal(b1-4)GlcNAc(b1-3)Gal(b1-4)[Fuc(a1-3)]GlcNAc
# Method in brief: as §1
# [20] = target: Neu5Gc(b2-6)Gal(b1-4)GlcNAc
# Method in brief: as §1
binder,measurement,setting,value
B1,glycan array binding signal (z-score),[1],-0.236
same,glycan array binding signal (z-score),[2],-0.397
same,glycan array binding signal (z-score),[3],-0.207
same,glycan array binding signal (z-score),[4],-0.016
same,glycan array binding signal (z-score),[5],-0.163
same,glycan array binding signal (z-score),[6],-0.274
same,glycan array binding signal (z-score),[7],-0.279
same,glycan array binding signal (z-score),[8],-0.214
same,glycan array binding signal (z-score),[9],-0.341
same,glycan array binding signal (z-score),[10],0.046
same,glycan array binding signal (z-score),[11],-0.173
same,glycan array binding signal (z-score),[12],-0.194
same,glycan array binding signal (z-score),[13],9.14
same,glycan array binding signal (z-score),[14],6.17
same,glycan array binding signal (z-score),[15],-0.269
same,glycan array binding signal (z-score),[16],9.15
same,glycan array binding signal (z-score),[17],2.79
same,glycan array binding signal (z-score),[18],6.5
same,glycan array binding signal (z-score),[19],-0.226
same,glycan array binding signal (z-score),[20],-0.326
